From PubChem BioAssay (NCATS)
Inconclusive results are not listed. Calls of active or inactive are those of the source. Calls follow the shape of the full dose curve.

Assay: A High-Content qHTS Against Drug Library for the Identification of Small Molecules that Inhibit DYT1 Early Onset Primary Dystonia-Associated Cell Pathology (AID 1645839)
Conditions: HEK293 Flp-In EGFP-delE TorsinA, punctate imaging, 48 h; series mostly up to 46.1 µM
From the text: Nicole Calakos M.D., Ph.D.
Duke University School of Medicine, Durham, NC
In DYT1 dystonia due to delGAG in the TOR1A gene, there is a robust and widely replicated finding of TorsinA protein mislocalization caused when the mutant protein is in excess of the wildtype protein (1-7). Stable HEK293 cell lines were created that replicate this phenomenon. Inducible expression of an EGFP-hu delE TorsinA encoding cDNA causes pronounced punctate cellular distribution. […] This phenotypic difference in EGFP-huTorsinA fusion protein distribution serves as an indicator of cell pathology. […] RNAi screen results with the assay were validated in DYT1 patient cell phenotypes, intersected with a known dystonia gene, and led to discovery of new human genetic dystonia associations.
The bioassay described herein is a high-content image screen with two readouts. The "%pathology" readout is the primary qHTS data channel, while the "cellcount" is the counterscreen qHTS channel. Desired active compounds are those that show inhibition in %pathology channel but no activity or minimal toxicity in cellcount readout.
1. Kustedjo, K., Bracey, M.H., and Cravatt, B.F. (2000). […] J. Biol. Chem. 275, 27933 - 27939.
2. Bragg, D.C., Kaufman, C.A., Kock, N., and Breakefield, X.O. (2004). Inhibition of N-linked glycosylation prevents inclusion formation by the dystonia-related mutant form of torsinA. Mol. Cell. Neurosci. 27, 417 - 426.
3. Gonzalez-Alegre, P., and Paulson, H.L. (2004). Aberrant Cellular Behavior of Mutant TorsinA Implicates Nuclear Envelope Dysfunction in DYT1 Dystonia. J. Neurosci. 24, 2593 - 2601.
4. Goodchild, R.E., and Dauer, W.T. (2004). Mislocalization to the nuclear envelope: an effect of the dystonia-causing torsinA mutation. Proc. Natl. Acad. Sci. U. S. A. 101, 847 - 852.
5. Kock, N., Allchorne, A.J., Sena-Esteves, M., Woolf, C.J., and Breakefield, X.O. (2006). RNAi blocks DYT1 mutant torsinA inclusions in neurons. Neurosci. Lett. 395, 201 - 205.
6. Hewett, J.W., Nery, F.C., Niland, B., Ge, P., Tan, P., Hadwiger, P., Tannous, B.A., Sah, D.W.Y., and Breakefield, X.O. (2008). siRNA knock-down of mutant torsinA restores processing through secretory pathway in DYT1 dystonia cells. Hum. Mol. Genet. 17, 1436 - 1445.
7. Calakos, N., Patel, V.D., Gottron, M., Wang, G., Tran-Viet, K.N., Brewington, D., Beyer, J.L., Steffens, D.C., Krishnan, R.R., and Zuchner, S. (2010). Functional evidence implicating a novel TOR1A mutation in idiopathic, late-onset focal dystonia. J. Med. Genet. 47, 646 - 650.
8. Rittiner* JE, Caffall* ZF, Hernandez-Martinez R, Sanderson SM, Pearson JL, Tsukayama KK, Liu AY, Xiao C, Tracy S, Shipman MK, Hickey P, Johnson J, Scott B, Stacy M, Saunders-Pullman R, Bressman S, Simonyan K, Sharma N, Ozelius LJ, Cirulli ET, Calakos N. Functional Genomic Analyses of Mendelian and Sporadic Disease Identify Impaired eIF2alpha Signaling as a Generalizable Mechanism for Dystonia. Neuron. 2016 Dec 21;92(6):1238-1251. doi: 10.1016/j.neuron.2016.11.012. Epub 2016 Dec 8. PMID: 27939583; PMCID: PMC5320521.
High-content, High-throughput Drug Screening Assay
The TorsinA mislocalization assay was modified from the previously published assay to accommodate compound testing in 1536 well format.1 Briefly, Flp-In T-REx 293 cells from Invitrogen in which a single copy of a cDNA is recombined into a specific genomic locus was used to create tetracycline-inducible expression of cDNA encoding either EGFP-hTOR1A (WT) or EGFP-delE hTOR1A (DYT1). WT and DYT1 cells were diluted to a concentration of 2 x 10^5 cells/mL in reduced serum media (DMEM High Glucose containing 1% tetracycline-tested FBS, 2 mM L-Glutamine, and 1% Penicillin/Streptomycin). 4 µl of WT cells and 4 µl of DTY1 cells were added to column 1 and columns 2-48, respectively, of a poly-D-lysine-coated, low base, black, clear bottom 1536 well plate (Corning, Corning, NY) using the BioRAPTR FRD Microfluidic Workstation (Beckman Coulter, Indianapolis, IN). The final cell number was 800 cells/well. […]

Structure (SMILES)	outcome
CC(C)(N)Cc1ccccc1Cl	inactive
C=CCC1([C@H](C)CCC)C(=O)NC(=O)NC1=O	inactive
C=C(C)[C@H]1CN[C@H](C(=O)O)[C@H]1CC(=O)O	inactive
CC(=O)OCC1=C(C(=O)O)N2C(=O)[C@@H](N)[C@H]2SC1	inactive
C[C@]12CCC(=O)C=C1CC[C@@H]1[C@@H]2CC[C@@]2(C)[C@H]1CC[C@]2(C)O	inactive
CC(C)c1cccc(C(C)C)c1O	inactive
CC(Cc1ccccc1)N(C)Cc1ccco1 (stereo not given)	inactive
O=[N+]([O-])O[C@H]1CO[C@H]2[C@@H]1OC[C@H]2O[N+](=O)[O-]	inactive
COc1cccc2c1C(=O)c1c(O)c3c(c(O)c1C2=O)C[C@@](O)(C(=O)CO)CC3OC1CC(N2CCOC(OC)C2)C(O)C(C)O1 (stereo not given in full)	inactive
CN(C)CCc1c[nH]c2cccc(OP(=O)(O)O)c12	inactive
O=C(N/N=C/c1ccc([N+](=O)[O-])o1)c1cc([N+](=O)[O-])cc([N+](=O)[O-])c1O	inactive
O=c1[nH]c2ccccc2n1C1CCNCC1	inactive
Nc1nc(N)nc(NC2CC2)n1	inactive
CCC1(c2ccccc2)C(=O)N(COC)C(=O)N(COC)C1=O	inactive
CN1C(=O)COc2c(C(=O)NC3CN4CCC3CC4)cc(Cl)cc21 (stereo not given)	inactive
CCC1(CC)C(=O)C=CNC1=O	inactive
O=C1CN=C(c2ccccc2)c2cc([N+](=O)[O-])ccc2N1	inactive
Clc1cccc(SC2CCNCC2)n1	inactive
NC(=O)c1cc([N+](=O)[O-])cc([N+](=O)[O-])c1	inactive
C[C@H](N)C(=O)c1ccccc1	inactive

Structure (SMILES)	outcome
[N-]=[N+]=CC(=O)OC[C@H](N)C(=O)O	inactive
COP(=S)(OC)Oc1ccc(SC)c(C)c1	inactive
C[N+]1(CCF)[C@@H]2CC[C@H]1CC(OC(=O)C(O)(c1ccccc1)c1ccccc1)C2 (stereo not given in full)	inactive
CCCOC(=O)c1cncn1C(C)c1ccccc1 (stereo not given)	inactive
CC(Cc1ccccc1)NCCn1cnc2c1c(=O)n(C)c(=O)n2C (stereo not given)	inactive
C[C@]12CCC(=O)C=C1CC[C@@H]1[C@H]3CC[C@](C)(O)[C@@]3(C)CC[C@@H]12	inactive
COC(=O)[C@@H](N)CCCN/C(N)=N/[N+](=O)[O-]	inactive
Nc1ccc([As](=O)(O)O)cc1	inactive
CCCCCCC(=O)CCCCCC/C=C/C[C@@H](O)[C@H](O)[C@@](N)(CO)C(=O)O	inactive
CCC(C)C(C)(COC(N)=O)COC(N)=O (stereo not given)	inactive
Cc1ncsc1CCCl	inactive
C[C@@H]1CC2=CC(=O)CC[C@@H]2[C@H]2CC[C@@]3(C)[C@@H](CC[C@]3(C)O)[C@@H]21	inactive
NC(=O)CS(=O)C(c1ccccc1)c1ccccc1 (stereo not given)	inactive
COc1cc(OC)c(OC)cc1C=O	inactive
C[C@]12CC[C@H]3[C@@H](CCC4=CC(=O)CC[C@@H]43)[C@@H]1CC[C@@H]2OC(=O)CCc1ccco1	inactive
COc1ccc2c3c1O[C@H]1[C@H](O)CC[C@H]4[C@@H](C2)N(C)CC[C@@]341	inactive
c1ccc2c(c1)sc1ccccc12	inactive
Nc1ccccc1C(=O)O	inactive
CNCC(=O)c1ccc(O)c(O)c1	inactive
ClCCN1CCCC1	inactive
